Results as given in PubChem BioAssay AID1006 (Sanford-Burnham Center for Chemical Genomics, 2008).
Among all 200,000 compounds or so, about 3,000 (1.5%) were called active. This is one part of a sample in which actives are shown more often than they occur.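 The calls were made as follows: active = inhibition above about 50% when tested at 10 µM (limit read from the data); inactive = the rest.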

Molecular target: Luciferin 4-monooxygenase (Photinus pyralis) (UniProt P08659)
Assay: firefly luciferase enzyme inhibitors, primary screen, artefact control for luciferase-based inhibitor screens, biochemical, luminescence, ATPLite (AID 1006)
Details: 10 min, at 10 µM, stronger effect = higher value

Chain of Luciferin 4-monooxygenase (Photinus pyralis) (P08659 whole entry, looked up): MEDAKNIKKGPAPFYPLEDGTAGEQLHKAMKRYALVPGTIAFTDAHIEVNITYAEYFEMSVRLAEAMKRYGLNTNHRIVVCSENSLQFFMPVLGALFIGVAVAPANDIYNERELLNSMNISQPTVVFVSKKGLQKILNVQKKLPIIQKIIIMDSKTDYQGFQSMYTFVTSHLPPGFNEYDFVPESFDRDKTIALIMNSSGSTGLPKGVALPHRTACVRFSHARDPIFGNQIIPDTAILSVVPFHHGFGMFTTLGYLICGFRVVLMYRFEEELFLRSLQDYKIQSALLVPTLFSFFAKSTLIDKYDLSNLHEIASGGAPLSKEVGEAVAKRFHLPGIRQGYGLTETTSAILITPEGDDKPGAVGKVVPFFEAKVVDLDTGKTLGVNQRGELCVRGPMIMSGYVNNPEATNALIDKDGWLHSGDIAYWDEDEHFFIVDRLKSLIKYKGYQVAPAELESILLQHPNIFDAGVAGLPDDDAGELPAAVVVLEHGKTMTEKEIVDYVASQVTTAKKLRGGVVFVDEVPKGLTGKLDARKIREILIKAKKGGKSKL

inhibition, inactive:
COc1ccccc1N1CCN(CC(=O)NCCc2ccc(S(N)(=O)=O)cc2)CC1 -3%, CCC(=O)NC(=Nc1nc2ccccc2s1)NC(=O)CC 11.6%, COc1ccc(-n2c(=S)[nH]c3sc4c(c3c2=O)CCc2ccccc2-4)cc1 4.5%, CN1c2ccccc2-c2nc3ccccc3n2C1c1ccco1 (stereo unspecified) 1.3%, CCOC(=O)CN1CCC(c2ccccc2)CC1 -0.7%, Cc1ccc(C)c(CSc2nc(-c3ccco3)nc3c2c(=O)n(C)c(=O)n3C)c1 0.1%, CCOC(=O)C1(Cc2ccccc2C(F)(F)F)CCN(C(=O)c2cc(C)n(C)n2)CC1 -9.5%, Cc1cc(C)nc(NC(=O)c2cccc([N+](=O)[O-])c2)c1 0.2%, O=C1OC(c2ccc(Cl)cc2)=N/C1=C\c1cccnc1 -3.3%, Cc1nnc(SC(C(=O)Nc2cc(Cl)cc(Cl)c2)c2ccccc2)[nH]c1=O (stereo unspecified) -3.6%, CC(Oc1ccc(Br)cc1Br)C(=O)NC1CCCC1 (stereo unspecified) -6.3%, O=c1oc2ccccc2cc1-c1csc(Nc2ccc(O)cc2)n1 17.8%, Cc1ccccc1N/N=C/c1ccc(N2CCOCC2)cc1 -3.5%, COC(=O)c1cccnc1NC(=S)NC(C)C 9.9%, Cc1ccc(NC(=O)C2(N3CCC3=O)CCCCC2)cc1 -9%, COc1ccc(-c2ccnc(SCC(=O)N3CCOCC3)n2)cc1 -3.4%, Cc1cc(C)nc(SCC(=O)N(C)C)n1 -4.6%, Cc1cc(C)c2c(NC(=O)C3CC3)nn(C)c2n1 -5.8%, COc1cccc(-c2cc(C(=O)N/N=C/c3ccc(OC)c(COC(C)=O)c3)c3ccccc3n2)c1 -1.7%, OC(CNCc1ccc(Cl)c(Cl)c1)c1ccccc1 (stereo unspecified) -8.3%, C/C(=N\N=C(N)N)c1ccc(Cl)cc1 -7.1%, O=C(Cc1cccs1)Nc1cccc(-c2nc3ccccc3[nH]2)c1 -1.9%, CCNC(=O)CC1C(=O)N(c2ccc(F)cc2)C(=O)N1CCc1sccc1C (stereo unspecified) -3.3%, CCCCCC(=O)Nc1ccc2oc(-c3ccncc3)nc2c1 -5.7%, Cc1cc(C(=O)CCl)c(C)n1CC1COc2ccccc2O1 (stereo unspecified) -0.3%, COc1cc(NC(=S)NNC(=O)CC(C)C)c(OC)cc1Cl -8.4%, CC1(C)C2CC=C(/C=N/NC(=O)C3CC3)C1C2 (stereo unspecified) -0.4%, Cc1noc(C)c1S(=O)(=O)N(C)Cc1ccccc1 -6.5%, Cn1cc(CN2CCCCC2c2ccccn2)c(-c2ccc3c(c2)OCCO3)n1 (stereo unspecified) -5%, CCCCNC(=O)N1CCN(S(C)(=O)=O)CC1 -1.2%, CSc1cc(C)[nH]c(=O)n1 0.8%, O=C(CN1CCc2ccccc21)NC(c1ccccc1)c1ccccc1 -10.6%, Cn1c(=O)n(Cc2ccco2)c(=N)c2c3c(sc21)CCCC3 -0.5%, Cc1ccnc(NC(=O)c2ccoc2C)c1 18.1%, CCN(CC)c1ccc([N+](=O)[O-])cc1C(=O)O -4.3%, O=C(Nc1cccnc1)c1cccc(S(=O)(=O)N2CCCC2)c1 -1.1%, C=CCN(c1ccc(C(=O)Nc2cc(C)cc(C)c2)cc1)S(C)(=O)=O -2.7%, CCOc1ccc(/C=N/NC(=O)C(C)Sc2ccccn2)cc1OCC (stereo unspecified) -6%, CCN(CCCNC(=O)CCn1c(=O)[nH]c2ccsc2c1=O)c1ccccc1 -2.6%, CC1=C[C@H]2Cc3cc(C)cc(C)c3S(=O)(=O)[C@@H]2C=C1 -5.9%, CCOc1ccc(C(=O)Nc2ccncc2)cc1 11.8%

inhibition, active:
CCOc1ccc(C(=O)Nc2cccc(SC)c2)cc1 62.1%, Cc1ccc(C(=O)Nc2ccc(C)c(S(=O)(=O)N(C)C)c2)s1 71.1%, COc1ccc(NC(=O)Nc2cccc3cccnc23)cc1 65.4%, CCOc1ccc(-c2nnc(-c3ccco3)o2)cc1 79.2%, COc1ccc(Nc2ncc(F)c(N3CCOCC3)n2)cc1 75.2%, Clc1ccc2nc(CSc3ccccc3)cn2c1 51%, CC(C)CC(=O)N/C(N)=N/c1nc2ccccc2s1 63.5%, Cn1c(=O)c(C(=O)Nc2ncccn2)c(O)c2ccccc21 70.3%, Cc1ccc(NC(=O)Nc2ccc3oc(C)nc3c2)cc1 70.8%, CN1CCN(c2ccc(NC(=O)c3ccc4c(c3)OCCO4)cc2Cl)CC1 51.8%
